Measurements reported in the supplement of paper PMC11732987, “Enantioselective OTUD7B fragment discovery through chemoproteomics screening and high-throughput optimisation” (Communications Chemistry, 2025).

What was measured:
Assay in all cases: log2 ratio of Biotin-Ahx-Ub-VS probe labelling (fragment/DMSO); higher = less target engagement (more negative = stronger competition), active = hit call of the paper (q ≤ 0.05, log2 ratio ≤ -1)
Details in all cases: compound concentration: 200 uM; treatment time: 3 h
ALG13 = molecular target: T1, ALG13 (UniProt Q9NP73)
T1 sequence (whole entry): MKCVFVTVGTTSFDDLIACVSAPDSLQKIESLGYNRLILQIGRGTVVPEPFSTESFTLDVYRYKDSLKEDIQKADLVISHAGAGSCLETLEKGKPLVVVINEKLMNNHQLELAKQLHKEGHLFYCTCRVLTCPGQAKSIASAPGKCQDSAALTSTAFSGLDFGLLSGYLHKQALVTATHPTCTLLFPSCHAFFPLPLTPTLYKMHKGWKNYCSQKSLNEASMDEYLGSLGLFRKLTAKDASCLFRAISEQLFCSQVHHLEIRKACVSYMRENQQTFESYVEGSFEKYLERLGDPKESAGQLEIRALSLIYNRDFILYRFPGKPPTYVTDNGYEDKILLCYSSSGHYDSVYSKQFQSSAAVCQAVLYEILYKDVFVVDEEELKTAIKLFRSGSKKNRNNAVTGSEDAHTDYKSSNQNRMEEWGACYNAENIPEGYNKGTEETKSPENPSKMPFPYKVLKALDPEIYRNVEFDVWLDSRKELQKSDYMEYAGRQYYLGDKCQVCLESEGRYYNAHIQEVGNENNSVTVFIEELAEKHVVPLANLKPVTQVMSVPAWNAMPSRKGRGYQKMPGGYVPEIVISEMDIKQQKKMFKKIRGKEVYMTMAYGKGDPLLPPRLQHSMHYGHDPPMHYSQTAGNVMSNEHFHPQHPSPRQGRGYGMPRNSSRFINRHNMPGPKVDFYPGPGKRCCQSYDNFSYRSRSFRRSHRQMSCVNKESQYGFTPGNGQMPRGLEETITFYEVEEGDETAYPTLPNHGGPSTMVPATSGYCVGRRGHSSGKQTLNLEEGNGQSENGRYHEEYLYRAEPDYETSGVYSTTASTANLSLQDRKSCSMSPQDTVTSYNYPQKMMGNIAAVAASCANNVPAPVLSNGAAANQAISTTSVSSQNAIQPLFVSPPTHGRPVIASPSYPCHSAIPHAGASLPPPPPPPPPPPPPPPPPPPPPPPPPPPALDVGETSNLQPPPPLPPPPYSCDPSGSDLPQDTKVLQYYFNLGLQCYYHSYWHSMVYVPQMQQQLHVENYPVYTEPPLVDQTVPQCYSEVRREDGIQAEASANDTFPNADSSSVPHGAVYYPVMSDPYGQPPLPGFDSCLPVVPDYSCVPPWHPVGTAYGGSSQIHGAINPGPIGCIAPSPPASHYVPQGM
Procedure, shortened: (§1)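 In triplicate, 495 µg of HEK293T lysate per sample was incubated with fragment at 200 µM or vehicle for 3 h. Biotin-Ahx-Ub-VS was then added to 0.5 µM final for 1 h, and labelled DUBs were captured with NeutrAvidin, digested with LysC and trypsin, and measured by diaPASEF LC-MS/MS. Data are average log2 fragment/vehicle ratios by unpaired t-test from global-median-normalised Spectronaut label-free quantities, restricted to proteins with ≥2 unique peptides.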

ATXN3 = ATXN3 (UniProt P54252)
Chain of ATXN3 (P54252 whole entry): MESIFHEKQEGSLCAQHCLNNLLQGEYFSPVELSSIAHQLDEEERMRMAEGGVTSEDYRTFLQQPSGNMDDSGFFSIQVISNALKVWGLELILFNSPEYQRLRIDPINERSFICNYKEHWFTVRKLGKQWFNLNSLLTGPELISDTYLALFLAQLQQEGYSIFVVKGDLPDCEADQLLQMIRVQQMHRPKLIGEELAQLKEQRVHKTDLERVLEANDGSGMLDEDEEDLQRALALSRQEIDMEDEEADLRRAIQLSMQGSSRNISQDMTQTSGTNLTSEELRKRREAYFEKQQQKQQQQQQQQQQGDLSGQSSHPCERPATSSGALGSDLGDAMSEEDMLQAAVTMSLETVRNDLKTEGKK
Procedure, shortened: as §1

BAP1 = molecular target: T2, BAP1 (UniProt Q92560)
T2 sequence (whole entry): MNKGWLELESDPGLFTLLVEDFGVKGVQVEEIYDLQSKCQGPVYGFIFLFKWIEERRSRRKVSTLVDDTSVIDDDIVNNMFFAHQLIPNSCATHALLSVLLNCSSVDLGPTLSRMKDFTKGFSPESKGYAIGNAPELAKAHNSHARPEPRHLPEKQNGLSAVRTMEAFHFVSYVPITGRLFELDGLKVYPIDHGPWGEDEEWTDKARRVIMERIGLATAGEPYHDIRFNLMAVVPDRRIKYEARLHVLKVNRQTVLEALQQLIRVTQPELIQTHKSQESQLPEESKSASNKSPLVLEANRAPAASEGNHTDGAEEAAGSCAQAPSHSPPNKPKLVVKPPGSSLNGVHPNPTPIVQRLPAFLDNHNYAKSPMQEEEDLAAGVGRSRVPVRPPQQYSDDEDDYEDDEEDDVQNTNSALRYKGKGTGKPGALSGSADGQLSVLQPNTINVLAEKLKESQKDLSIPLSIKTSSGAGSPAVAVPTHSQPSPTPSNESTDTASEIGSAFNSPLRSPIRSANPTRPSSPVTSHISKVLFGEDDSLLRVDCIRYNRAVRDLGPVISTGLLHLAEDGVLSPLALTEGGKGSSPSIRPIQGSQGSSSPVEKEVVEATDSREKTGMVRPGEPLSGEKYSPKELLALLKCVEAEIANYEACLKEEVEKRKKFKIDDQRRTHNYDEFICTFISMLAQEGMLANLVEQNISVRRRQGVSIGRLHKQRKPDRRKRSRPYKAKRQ
Procedure, shortened: as §1

EIF3F = EIF3F (UniProt O00303)
Chain of EIF3F (O00303 whole entry): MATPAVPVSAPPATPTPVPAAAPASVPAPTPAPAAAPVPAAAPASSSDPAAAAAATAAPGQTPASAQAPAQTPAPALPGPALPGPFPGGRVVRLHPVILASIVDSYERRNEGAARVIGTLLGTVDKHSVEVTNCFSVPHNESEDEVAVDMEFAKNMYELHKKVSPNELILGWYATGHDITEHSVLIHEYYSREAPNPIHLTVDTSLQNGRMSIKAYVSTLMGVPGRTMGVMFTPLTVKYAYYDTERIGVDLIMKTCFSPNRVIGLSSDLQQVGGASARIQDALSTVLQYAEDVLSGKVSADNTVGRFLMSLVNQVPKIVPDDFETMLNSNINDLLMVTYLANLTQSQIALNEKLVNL
Procedure, shortened: as §1

EIF3H = EIF3H (UniProt O15372)
Chain of EIF3H (O15372 whole entry): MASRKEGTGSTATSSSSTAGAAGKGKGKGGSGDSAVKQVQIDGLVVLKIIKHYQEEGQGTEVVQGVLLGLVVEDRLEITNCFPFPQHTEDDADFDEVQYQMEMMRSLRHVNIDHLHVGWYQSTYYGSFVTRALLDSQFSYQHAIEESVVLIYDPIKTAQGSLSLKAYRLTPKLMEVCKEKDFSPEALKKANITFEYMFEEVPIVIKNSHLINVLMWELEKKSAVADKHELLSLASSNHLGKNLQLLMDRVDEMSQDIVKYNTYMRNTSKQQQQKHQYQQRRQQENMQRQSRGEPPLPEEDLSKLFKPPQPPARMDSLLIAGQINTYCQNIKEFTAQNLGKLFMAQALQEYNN
Procedure, shortened: as §1

FAM105A = molecular target: T3, FAM105A (UniProt Q9NUU6)
T3 sequence (whole entry): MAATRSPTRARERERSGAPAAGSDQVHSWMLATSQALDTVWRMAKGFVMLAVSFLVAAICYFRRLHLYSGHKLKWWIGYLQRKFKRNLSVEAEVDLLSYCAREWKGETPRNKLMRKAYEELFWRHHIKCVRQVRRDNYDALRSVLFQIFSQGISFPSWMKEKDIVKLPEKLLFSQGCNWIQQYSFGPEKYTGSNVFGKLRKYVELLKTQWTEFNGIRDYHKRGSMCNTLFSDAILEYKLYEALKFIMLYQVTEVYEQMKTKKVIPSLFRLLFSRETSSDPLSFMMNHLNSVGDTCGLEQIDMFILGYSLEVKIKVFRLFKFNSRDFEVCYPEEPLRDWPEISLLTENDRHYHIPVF
Procedure, shortened: as §1

OTUB1 = OTUB1 (UniProt Q96FW1)
Chain of OTUB1 (Q96FW1 whole entry): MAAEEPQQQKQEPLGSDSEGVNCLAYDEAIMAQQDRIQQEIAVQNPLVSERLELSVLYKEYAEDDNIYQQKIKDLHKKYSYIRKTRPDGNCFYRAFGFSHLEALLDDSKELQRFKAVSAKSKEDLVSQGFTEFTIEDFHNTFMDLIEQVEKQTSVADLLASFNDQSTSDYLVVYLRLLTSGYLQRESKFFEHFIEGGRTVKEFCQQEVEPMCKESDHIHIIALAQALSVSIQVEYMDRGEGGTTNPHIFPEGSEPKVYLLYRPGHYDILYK
Procedure, shortened: as §1

OTUD4 = molecular target: T4, OTUD4 (UniProt Q01804)
T4 sequence (whole entry): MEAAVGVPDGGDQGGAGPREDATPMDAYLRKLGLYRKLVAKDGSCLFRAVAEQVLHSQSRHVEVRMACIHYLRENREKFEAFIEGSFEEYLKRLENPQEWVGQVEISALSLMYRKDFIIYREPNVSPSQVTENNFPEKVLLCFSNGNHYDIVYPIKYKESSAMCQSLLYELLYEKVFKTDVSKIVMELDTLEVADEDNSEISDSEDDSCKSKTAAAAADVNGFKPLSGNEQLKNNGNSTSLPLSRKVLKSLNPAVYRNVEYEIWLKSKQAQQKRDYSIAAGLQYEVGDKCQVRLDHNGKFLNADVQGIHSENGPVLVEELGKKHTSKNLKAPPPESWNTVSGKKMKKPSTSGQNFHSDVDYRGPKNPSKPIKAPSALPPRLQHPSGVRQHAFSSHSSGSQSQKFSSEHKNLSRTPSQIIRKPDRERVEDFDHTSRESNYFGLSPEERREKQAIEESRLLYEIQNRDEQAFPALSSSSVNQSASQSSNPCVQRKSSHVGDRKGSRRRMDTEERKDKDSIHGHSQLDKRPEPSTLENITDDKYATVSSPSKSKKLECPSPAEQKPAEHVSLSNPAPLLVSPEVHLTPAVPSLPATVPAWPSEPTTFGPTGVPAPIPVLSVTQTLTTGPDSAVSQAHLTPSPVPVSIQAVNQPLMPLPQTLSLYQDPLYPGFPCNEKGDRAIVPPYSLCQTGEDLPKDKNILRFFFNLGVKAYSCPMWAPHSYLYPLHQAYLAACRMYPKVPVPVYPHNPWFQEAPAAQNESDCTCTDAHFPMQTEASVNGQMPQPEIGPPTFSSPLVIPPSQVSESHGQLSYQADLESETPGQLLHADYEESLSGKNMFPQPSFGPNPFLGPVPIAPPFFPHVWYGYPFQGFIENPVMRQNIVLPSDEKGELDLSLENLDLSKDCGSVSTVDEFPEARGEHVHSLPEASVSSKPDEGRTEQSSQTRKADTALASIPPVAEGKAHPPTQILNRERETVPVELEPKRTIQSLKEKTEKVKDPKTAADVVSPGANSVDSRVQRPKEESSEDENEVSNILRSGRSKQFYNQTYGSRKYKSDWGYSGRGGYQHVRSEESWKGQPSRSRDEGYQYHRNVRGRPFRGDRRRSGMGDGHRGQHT
Procedure, shortened: as §1

OTUD5 = molecular target: T5, OTUD5 (UniProt Q96G74)
T5 sequence (whole entry): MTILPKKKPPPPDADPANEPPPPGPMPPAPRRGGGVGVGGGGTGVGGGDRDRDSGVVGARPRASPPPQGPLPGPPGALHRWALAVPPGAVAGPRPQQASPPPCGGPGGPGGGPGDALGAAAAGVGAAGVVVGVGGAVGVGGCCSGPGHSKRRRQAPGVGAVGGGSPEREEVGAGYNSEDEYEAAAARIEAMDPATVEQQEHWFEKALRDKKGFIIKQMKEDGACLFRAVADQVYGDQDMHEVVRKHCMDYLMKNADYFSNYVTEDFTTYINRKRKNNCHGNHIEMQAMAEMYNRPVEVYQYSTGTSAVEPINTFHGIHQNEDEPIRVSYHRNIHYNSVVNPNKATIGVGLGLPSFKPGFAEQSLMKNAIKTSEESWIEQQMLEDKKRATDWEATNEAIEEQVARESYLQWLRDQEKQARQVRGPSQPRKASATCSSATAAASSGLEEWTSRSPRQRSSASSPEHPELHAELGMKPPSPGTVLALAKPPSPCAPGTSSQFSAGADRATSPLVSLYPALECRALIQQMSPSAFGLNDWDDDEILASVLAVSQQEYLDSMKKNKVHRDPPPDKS
Procedure, shortened: as §1

Measured: log2 ratio of Biotin-Ahx-Ub-VS probe labelling

O=C(CCl)N1CCC(O)(Cc2ccc(F)cc2)C1 (centres undefined)
inactive: ALG13 -0.581 | ATXN3 -0.456 | BAP1 -0.845 | EIF3F -0.133 | EIF3H -0.189 | FAM105A -0.0755 | OTUB1 -0.0952 | OTUD4 -0.135 | OTUD5 -0.233
